According to PubChem BioAssay (NCI):
The panel holds about 83,000 compounds, 20% with a hit somewhere; the sample as a whole holds those more often.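 Step 1: grow cells in 96-well plates. Step 2: add test compound at a single concentration. Step 3: incubate 48 h. Step 4: record percent growth.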 Values without a mark were called inactive. The source made the active and inactive calls. How the source made its calls: active means growth percent below 10; inactive means the rest.

Legend:
Test in all cases: NCI-60 one-dose screen, 48 h (100 = growth as untreated, 0 = no growth, -100 = all killed)
Conditions in all cases: 10 µM unless noted
[1] = tested on: NCI-H23 lung
[2] = tested on: NCI-H226 lung
[3] = tested on: NCI-H322M lung
[4] = tested on: HOP-62 NSCLC
[5] = tested on: NCI-H460 lung
[6] = tested on: HOP-92 NSCLC
[7] = tested on: NCI-H522 lung
[8] = tested on: A549/ATCC NSCLC
[9] = tested on: 786-0 renal
[10] = tested on: COLO 205 colon

C=C(C)[C@@H]1CC[C@]2(C(=O)N3CCN(C)CC3)CC[C@]3(C)[C@H](CC[C@@H]4[C@@]5(C)CC[C@H](O)C(C)(C)[C@@H]5CC[C@]43C)[C@@H]12
growth [1]: -14.5% (active) | growth [2]: 129% | growth [3]: 10.4% | growth [4]: 55.6% | growth [5]: -69.5% (active) | growth [6]: 14.5% | growth [7]: -89.6% (active) | growth [8]: -82.4% (active) | growth [9]: -95.1% (active) | growth [10]: -69.2% (active)

COc1ccc(C(=O)CSc2nc(-c3cc(OC)ccc3OC)cc(-c3ccc(Cl)cc3)c2C#N)cc1
growth [1]: 44.1% | growth [2]: -2.99% (active) | growth [3]: 67.9% | growth [4]: 39.9% | growth [5]: 25.4% | growth [6]: 43.9% | growth [7]: 27.6% | growth [8]: 56.5% | growth [9]: 23.7% | growth [10]: 65.2%

O=C(c1nnc(Nc2ccccc2Br)o1)c1c[nH]c2ccccc12
growth [1]: 88.1% | growth [2]: 85.6% | growth [3]: 94.6% | growth [4]: 79.2% | growth [5]: 99.2% | growth [6]: 97.9% | growth [7]: 98.2% | growth [8]: 88.2% | growth [9]: 103% | growth [10]: 98.9%

O=S(=O)(NCCNc1nccc(-c2c(-c3cccc(O)c3)nc3occn23)n1)c1ccccc1
growth [1]: 93.5% | growth [2]: 104% | growth [3]: 93.7% | growth [4]: 119% | growth [5]: 80.6% | growth [6]: 80.9% | growth [7]: 77.5% | growth [8]: 78.9% | growth [9]: 93.3% | growth [10]: 34.6%

COc1cc2cc(CN3CCN(c4nccc(-c5ccc6ccccc6c5)n4)CC3)c(=O)[nH]c2cc1OC
growth [1]: 97.3% | growth [2]: 96.5% | growth [3]: 98.4% | growth [4]: 96.2% | growth [5]: -35.9% (active) | growth [6]: 98.4% | growth [7]: 85.6% | growth [8]: 2.34% (active) | growth [9]: 32.7% | growth [10]: 80%

CC(=O)O[C@H]1Cc2c([nH]c3ccccc23)[C@@H](c2ccc(Cl)cc2)N1C(=O)CCNC(C)(C)C
growth [1]: 84.5% | growth [2]: 69% | growth [3]: 65.9% | growth [4]: 69.1% | growth [5]: 37.5% | growth [6]: 14.1% | growth [7]: 63.9% | growth [8]: 76.3% | growth [9]: 53.1% | growth [10]: 53.7%

CCc1c2c(nc3ccc(OCc4ccc(B(O)O)cc4)cc13)-c1cc3c(c(=O)n1C2)COC(=O)[C@]3(O)CC
growth [1]: -35.8% (active) | growth [2]: -21.4% (active) | growth [3]: 15.7% | growth [4]: -17% (active) | growth [5]: 2.12% (active) | growth [6]: -4.54% (active) | growth [7]: -9.3% (active) | growth [8]: 7.22% (active) | growth [9]: -13.7% (active) | growth [10]: 13.6%

O=C1c2ccc3c4c(ccc(c24)C(=O)N1CCCNCc1ccccc1F)C(=O)N(CCCNCc1ccccc1F)C3=O
growth [1]: -53% (active) | growth [2]: -51.9% (active) | growth [3]: -83.5% (active) | growth [4]: -29.7% (active) | growth [5]: -55.2% (active) | growth [6]: -14.2% (active) | growth [7]: -92.5% (active) | growth [8]: -91.2% (active) | growth [9]: -40.1% (active) | growth [10]: -46% (active)

COC(=O)N[C@H]1CCc2c(Cl)c(OC)c(OC)c(OC)c2-c2ccc(SC)c(=O)cc21
growth [1]: 34% | growth [2]: 22.7% | growth [3]: 35.4% | growth [4]: 38% | growth [5]: -11.4% (active) | growth [6]: 1.96% (active) | growth [7]: 21.7% | growth [8]: 19.8% | growth [9]: 7.29% (active) | growth [10]: -24.3% (active)

O=C(c1ccccc1)N1N=C(c2ccc(-n3ccc(C(F)(F)F)n3)c(F)c2)CC1c1ccc[nH]1 (stereo not drawn)
growth [1]: 104% | growth [2]: 108% | growth [3]: 98.7% | growth [4]: 122% | growth [5]: 102% | growth [6]: 141% | growth [7]: 89.9% | growth [8]: 99.9% | growth [9]: 97.1% | growth [10]: 116%

CCSCC1CC(O)(c2ccccc2)CC(c2ccc(F)cc2)O1 (stereo not drawn)
growth [1]: 26.6% | growth [2]: 24.6% | growth [3]: 45.4% | growth [4]: 26.2% | growth [5]: -30.9% (active) | growth [6]: -9.6% (active) | growth [7]: 53.9% | growth [8]: 20.7% | growth [9]: -23.7% (active) | growth [10]: -94.8% (active)

CCOC(=O)C1=C(CCl)NC(=O)NC1c1ccc2c(c1)OCO2 (stereo not drawn)
growth [1]: 48.3% | growth [2]: 88.5% | growth [3]: 88.1% | growth [4]: 53.8% | growth [5]: 76.9% | growth [6]: 60.1% | growth [7]: -42.3% (active) | growth [8]: 66.1% | growth [9]: 43.2% | growth [10]: 75.6%

COc1cc(CC(=O)c2ccc(O)c(OC)c2)ccc1O
growth [1]: 103% | growth [2]: 81.9% | growth [3]: 89.6% | growth [4]: 91.4% | growth [5]: 100% | growth [6]: 84.5% | growth [7]: 88.4% | growth [8]: 79.5% | growth [9]: 104% | growth [10]: 107%

COc1cc(C2C3=C(COC3=O)N(CCO)c3cc4c(cc32)OCO4)cc(OC)c1OC (stereo not drawn)
growth [1]: 12.2% | growth [2]: 6.36% (active) | growth [3]: 50.3% | growth [4]: 12.6% | growth [5]: -54.3% (active) | growth [6]: 52.1% | growth [7]: -13% (active) | growth [8]: 30.8% | growth [9]: 9.85% (active) | growth [10]: -84.3% (active)

Cc1cccc(C)c1N=c1oc2ccc(Cl)cc2nc1-c1ccccc1O
growth [1]: 78.6% | growth [2]: 88.1% | growth [3]: 88.6% | growth [4]: 112% | growth [5]: 97.2% | growth [6]: 55.9% | growth [7]: 82.9% | growth [8]: 96.7% | growth [9]: 90% | growth [10]: 89.7%

O=C(CCN1CCCC1)Nc1ccc2c(Nc3ccc(F)cc3)c3ccccc3nc2c1
growth [1]: -12.8% (active) | growth [2]: 42.7% | growth [3]: -14.6% (active) | growth [4]: -12.5% (active) | growth [5]: -66.4% (active) | growth [6]: 4.17% (active) | growth [7]: -22.6% (active) | growth [8]: -21.8% (active) | growth [9]: -35.9% (active) | growth [10]: -33.2% (active)

COc1cc(-c2cc(-c3ccc(N(C)C)cc3)nc(N3CCOCC3)c2C#N)cc(OC)c1OC
growth [1]: 60% | growth [2]: 19.9% | growth [3]: 35.8% | growth [4]: -36.8% (active) | growth [5]: 15.2% | growth [6]: 4.13% (active) | growth [7]: 0.156% (active) | growth [8]: 26.9% | growth [9]: -38.5% (active) | growth [10]: 19.9%

Cc1c(C(=O)NCCC(=O)NO)sc2ncnc(Nc3ccc(NC(=O)Nc4cccc(C(F)(F)F)c4)cc3)c12
growth [1]: 100% | growth [2]: 97.9% | growth [3]: 104% | growth [4]: 102% | growth [5]: 99.4% | growth [6]: 115% | growth [7]: 94.4% | growth [8]: 104% | growth [9]: 116% | growth [10]: 113%

CC(C)N1C(=O)S/C(=C2/SC(=O)N(C(C)C)C2=O)C1=O
growth [1]: 93.8% | growth [2]: 102% | growth [3]: 93.4% | growth [4]: 111% | growth [5]: 102% | growth [6]: 74.6% | growth [7]: 89.9% | growth [8]: 101% | growth [10]: 112%

CCOC(=O)c1cc(C(=O)c2ccc(Br)cc2)n2ccc(/C=C/c3cc[n+](CC(=O)c4ccc(OC)cc4)cc3)cc12
growth [1]: 92.5% | growth [2]: 101% | growth [3]: 96.2% | growth [4]: 100% | growth [5]: 96.4% | growth [6]: 96.4% | growth [7]: 91.8% | growth [8]: 73.3% | growth [10]: 91.7%

COc1ccc(C(=O)C2C(C#N)C(C#N)C3c4ccccc4C=CN23)cc1 (stereo not drawn)
growth [1]: 83.3% | growth [2]: 74.7% | growth [3]: 89% | growth [4]: 92.9% | growth [5]: 97.7% | growth [6]: 85.9% | growth [7]: 71.9% | growth [8]: 87.2% | growth [10]: 107%

CCOC(=O)c1cc(C(=O)c2ccc(OC)cc2)n2ccc(/C=C/c3cc[n+](CC(=O)c4ccc(OC)cc4)cc3)cc12
growth [1]: 83.6% | growth [2]: 90.7% | growth [3]: 86.3% | growth [4]: 81.1% | growth [5]: 75.1% | growth [6]: 50.1% | growth [7]: 57.1% | growth [8]: 52.2% | growth [10]: 65.3%

CC(Oc1ccc(C(=O)O)cc1C(F)(F)F)c1ccc(Oc2ccccc2)cn1 (stereo not drawn)
growth [1]: 98.6% | growth [2]: 97.6% | growth [3]: 99.5% | growth [4]: 99.1% | growth [5]: 104% | growth [6]: 97.8% | growth [7]: 88.2% | growth [8]: 99.9% | growth [9]: 99.4% | growth [10]: 130%

Brc1ccc2[nH]cc(-c3cncn3CCc3ccccc3)c2c1
growth [1]: 37.9% | growth [2]: 53.5% | growth [3]: 74.3% | growth [4]: 63.4% | growth [5]: 66.5% | growth [6]: 23.4% | growth [7]: 51.1% | growth [8]: 56.7% | growth [10]: 66.3%

CCCCN1C=CCN(CCCC)C1
growth [1]: 65.4% | growth [2]: 82.9% | growth [3]: 75% | growth [4]: 84.1% | growth [5]: 50.1% | growth [6]: 50.2% | growth [7]: 47.7% | growth [8]: 66.7% | growth [9]: 73.9% | growth [10]: 30.4%

O=C(CNCCN1CCOCC1)N1c2cccc3cccc(c23)N(C(=O)CNCCN2CCOCC2)C1c1cn(-c2ccccc2)nc1-c1cccc([N+](=O)[O-])c1
growth [1]: 95.8% | growth [2]: 81.4% | growth [3]: 97.6% | growth [4]: 89.7% | growth [5]: 96% | growth [6]: 53.2% | growth [7]: 75.3% | growth [8]: 82.3% | growth [10]: 52.8%

Nc1ccccc1NC(=O)c1ccc(-n2nc(-c3ccccc3)c3ccccc32)cc1
growth [1]: 89.1% | growth [2]: 64.7% | growth [3]: 83.5% | growth [4]: 84.7% | growth [5]: 79.3% | growth [6]: 78.9% | growth [7]: 25% | growth [8]: 74.5% | growth [10]: 117%
